RAD52 inh: RAD52 DNA annealing inhibitors, primary screen, biochemical, FRET, single point, set 2. DNA repair protein RAD52 homolog (Homo sapiens), P43351. recombinant RAD52 DNA annealing, FRET fluorescence. inhibition, % at 18.7 µM. hit rate 0.46% among 360,000. AID 651710, 2012;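 active = every replicate showing at least 50% inhibition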
Target sequence (P43351 whole entry, looked up): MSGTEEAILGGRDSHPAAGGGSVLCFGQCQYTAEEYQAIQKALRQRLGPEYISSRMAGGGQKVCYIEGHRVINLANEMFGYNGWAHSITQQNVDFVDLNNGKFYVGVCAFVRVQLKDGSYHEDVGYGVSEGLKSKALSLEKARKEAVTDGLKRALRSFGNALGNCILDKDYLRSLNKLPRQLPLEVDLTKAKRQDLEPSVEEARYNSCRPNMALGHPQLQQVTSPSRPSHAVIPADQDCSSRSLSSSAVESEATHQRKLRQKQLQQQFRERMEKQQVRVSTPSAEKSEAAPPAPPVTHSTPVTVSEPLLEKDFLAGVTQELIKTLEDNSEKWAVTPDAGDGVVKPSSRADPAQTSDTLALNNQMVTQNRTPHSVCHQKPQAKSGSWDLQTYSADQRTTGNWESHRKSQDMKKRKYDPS
RAD54 inh: inhibitors of human RAD54 branch migration, primary screen, biochemical, fluorescence, single point. RAD54 Holliday junction branch migration, FAM/BHQ fluorescence. inhibition, % at 10.4 µM. AID 602329, 2012. DNA repair and recombination protein RAD54-like (Homo sapiens), Q92698. hit rate 0.14% among 360,000;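 active = mean normalized replicate activity at least 40 and at least half of replicates scoring 40 or more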;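 also: 0% = median of neutral control wells and 100% = median of positive control wells; inhibitors cause a drop in the FAM fluorescence signal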
dFosB act-1: activators of delta FosB homodimer, primary screen, biochemical, fluorescence polarization, TAMRA-CDK5 oligo, single point; Protein FosB (Mus musculus), P13346; purified delta FosB; percent of positive-control signal above neutral wells; activation, % at 25 µM; hit rate 0.99% among 340,000; AID 493131, 2011;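 active = mean activation above about 17%, with every replicate also reaching it, limit read from the data, passing the limit was not always enough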
N-glyco inh: increase of ERlucT glycosylation luciferase signal, primary screen, N-linked glycosylation inhibitor project, D54 ERlucT cells, luminescence, set 2 | AID 588692, 2011 | D54 ERlucT glycosylation luciferase reporter, 24 h; percent of 100 nM tunicamycin response | hit rate 0.23% among 360,000 | reporter increase, % at 12.5 µM;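 active = mean luciferase reporter signal, scaled so untreated is 0 and the glycosylation-blocking control 100, at or above a set limit in every replicate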;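 also: luciferase carries N-glycosylation sites so blocking glycosylation raises the light; 0% = median of neutral control wells and 100% = median of 100 nM tunicamycin wells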
PvdQ acylase: P. aeruginosa PvdQ acylase inhibitors, primary screen, biochemical, fluorescence, plate reader and imaging, single point. PvdQ acylase [Pseudomonas aeruginosa LESB58]. purified PvdQ acylase. inhibition, % at 10 µM. hit rate 0.063% among 340,000; in the data active = inhibition above about 30%, passing the limit was not always enough;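 also: 0% = vehicle neutral wells and 100% = reference inhibitor wells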
F508del corr: F508del CFTR correction, initial screen, CFBE line, single point. AID 720511, 2013. hit rate 0.36% among 350,000. CFBE cells, YFP halide quenching; stimulated with forskolin plus potentiator P3; % fluorescence drop versus neutral controls. activity (quench increase), % at 7.58 µM;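 active = mean added fluorescence quench of at least 8% versus neutral control, with both replicates also reaching 8%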;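 also: cells transiently co-express mutant CFTR-F508del with the halide-sensitive YFP; corrector assay measuring rescue of mutant channel to the surface after 24 h compound exposure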
dFosB act-2: activators of mouse delta FosB DNA binding, confirmation, biochemical, fluorescence polarization, TAMRA-CDK5 oligo, cherry-picked samples | shares compounds with dFosB act-1 | purified delta FosB; normalised: neutral wells 0, positive control 100 | 2,400 tested, under 10 active | activation, % at 24.9 µM;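 active = highest replicate activation at or above 34% and every replicate reaching that threshold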;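 also: higher polarization means more probe DNA bound by delta FosB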
An asterisk follows results filed as active; ? = inconclusive; . = not tested or not shown. Shown are actives, neighbours in structure and some others; about 1.5% of the full set was active somewhere.

SMILES	RAD52 inh	RAD54 inh	dFosB act-1	N-glyco inh	PvdQ acylase	F508del corr	dFosB act-2
C[C@@H](NC(=O)C[C@H]1CC[C@@H]2[C@H](COC[C@H](O)CN2Cc2cc(F)ccc2F)O1)c1ccccc1	4.1	4.7	.	.	.	-0.1	.
CCOc1ccc(NC(=O)CNC(=O)c2nn(-c3ccc(OC)c(OC)c3)c(=O)c3ccccc23)cc1	-16.9	-12.8	75.8*	-1.5	-14.7	2.8	1.2
C[C@@H]1CN([C@@H](C)CO)C(=O)c2cccc(NC(=O)Nc3ccc(F)cc3)c2O[C@@H]1CN(C)Cc1ccc(Oc2ccccc2)cc1	4.2	2.0	43.4*	-10.5	-3.2	1.7	0.0
Cc1noc(C)c1NC(=O)Nc1cccc2c1O[C@H](CN(C)S(C)(=O)=O)[C@H](C)CN([C@@H](C)CO)C2=O	-0.2	1.3	.	.	.	-3.0	.
Cc1cc(C)cc(NC(=O)Cn2nnc(C(=O)NCc3ccc(F)cc3)c2N)c1	0.5	-0.7	57.8*	-0.6	1.9	-1.4	3.4
CCOC(=O)c1c(CNCCN(CC)CC)n(C)c2cc(Br)c(OC)cc12	.	.	23.9*	3.5	3.7	.	?
C[C@@H]1CN([C@@H](C)CO)C(=O)Cc2cc(NC(=O)CCCN(C)C)ccc2O[C@@H]1CN(C)S(=O)(=O)c1cccs1	.	1.3	.	.	.	-2.2	.
C[C@@H]1CCCCO[C@@H](CN(C)C)[C@@H](C)CN([C@H](C)CO)C(=O)c2cc(NS(C)(=O)=O)ccc2O1	0.1	5.3	.	.	.	2.1	.
O=C(Nc1ccon1)c1sc2cc(Cl)ccc2c1Cl	-12.2	0.1	40.9*	-1.1	-15.2	-1.4	3.6
C[C@@H]1CN([C@H](C)CO)C(=O)c2cc(-c3ccc(F)cc3)cnc2O[C@@H]1CN(C)C(=O)Nc1ccc(F)cc1	.	.	.	.	.	-0.1	.
COC(=O)C1CCN(C(=O)c2ccc(SC)cc2OC)CC1	.	6.2	-3.5	0.9	-10.3	.	.
COc1ccc2c3c(n(C)c2c1)[C@H](CO)N(C(=O)CN1CCOCC1)CC31CCN(C(=O)C2CC2)CC1	19.3	.	.	.	.	-1.1	.
Cc1cc(C)cc(C(=O)Nc2ccc(NC(=O)Cc3ccccc3)cc2)c1	-3.6	10.7	42.7*	1.1	1.0	-2.8	5.0
C[C@H]1CN([C@@H](C)CO)C(=O)c2cc(NC(=O)Nc3cccc4ccccc34)ccc2O[C@@H]1CN(C)Cc1ccc(-c2ccccc2)cc1	1.4	-3.3	37.9*	-4.6	-3.6	5.7	1.1
CC1CC(C)CN(S(=O)(=O)N2CCCC(C(=O)NCc3ccccc3Cl)C2)C1 (stereo unspecified)	-5.3	2.4	-2.2	-2.9	-2.5	-0.3	.
C[C@@H]1CCCCO[C@H](CN(C)Cc2ccc(C(=O)O)cc2)[C@@H](C)CN([C@H](C)CO)C(=O)c2cc(NC(=O)c3ccncc3)ccc2O1	48.5	6.3	.	.	.	0.7	.
O=C(N/N=C/c1ccncc1)c1ccc(NC(=O)c2ccc(Cl)cc2)cc1	-9.6	.	65.2*	1.0	-17.8	-3.0	-1.4
COc1ccc(-c2cc(C(=O)Nc3nc4ccccc4s3)c3ccccc3n2)cc1OC	-27.3	.	65.2*	-6.7	-3.7	.	?
COc1ccccc1NC(=O)c1nnn(CC(=O)Nc2cc(C)cc(C)c2)c1N	8.9	-0.9	33.1*	0.9	-3.7	1.0	3.0
COC(=O)c1ccc2c(=O)n(Cc3ccco3)c(SCC(=O)Nc3cc(C)on3)nc2c1	-22.9	.	24.7*	62.0*	-11.2	-2.0	-0.1
C#CCOc1nc(Nc2cccc([N+](=O)[O-])c2)nc(OCC#C)n1	-8.6	4.6	28.8*	-0.3	1.0	.	1.8
NC(=O)c1nsc(C(=O)N(c2ccccc2)C(C(=O)NC2CCCCC2)c2ccc(O)cc2)c1N (stereo unspecified)	-3.7	0.9	19.2*	-2.3	3.3	-5.8	4.4
O=C(NC1CCCCC1)N[C@@H]1CC[C@@H](CCNS(=O)(=O)c2ccccc2)O[C@@H]1CO	12.4	7.8	.	.	.	-0.4	.
COc1ccccc1NC(=O)N[C@@H]1CC[C@H](CC(=O)N[C@@H](C)c2ccccc2)O[C@H]1CO	-11.6	3.7	.	.	.	1.4	.
Cc1ccc(S(=O)(=O)N(C)C[C@H]2Oc3ccc(NS(=O)(=O)c4cccs4)cc3CC(=O)N([C@H](C)CO)C[C@@H]2C)cc1	-13.8	3.5	.	.	.	-0.4	.
SMILES	RAD52 inh	RAD54 inh	dFosB act-1	N-glyco inh	PvdQ acylase	F508del corr	dFosB act-2
C[C@@H]1CN([C@H](C)CO)C(=O)c2cc(C#CC3(O)CCCC3)cnc2O[C@@H]1CN(C)Cc1ccccn1	-8.8	-14.7	.	.	.	-2.6	.
Cc1ccc(-c2nnc(SCC(=O)Nc3sc(C)c(C)c3C#N)n2C)cc1	.	-6.7	100.2*	3.4	-2.2	.	1.9
COc1ccc(/C=C/c2nc3ccccc3n2Cc2ccccc2OC)cc1	-38.1	.	25.0*	-8.0	-3.9	.	0.5
CCOC(=O)c1c(NC(=O)C2c3ccccc3Oc3ccccc32)sc(C(N)=O)c1C	.	6.9	31.8*	0.5	-13.5	.	2.4
COc1ccc2c3c(n(C)c2c1)[C@@H](CO)N(C(=O)c1cnccn1)CC31CCN(C)CC1	.	.	.	.	.	-0.4	.
CCCNC(=O)c1cc2c(c(-c3cccc(-c4cccc(OC)c4)c3)n1)[C@@H](CCO)N([S@](=O)C(C)(C)C)C2	10.8	-3.7	.	.	.	-3.2	.
CC(=O)N(C)C[C@H]1Oc2cc(C#CC(C)(C)O)ccc2S(=O)(=O)N([C@H](C)CO)C[C@@H]1C	-8.0	10.5	.	.	.	-0.3	.
CNc1c(NS(=O)(=O)c2ccc3c(c2)CCCC3)c(=O)oc2ccccc12	6.3	-14.2	36.5*	0.2	6.6	-0.4	-3.4
CCOC(=O)N1CCN(S(=O)(=O)c2ccc(C(=O)Nc3nc4ccc(F)cc4s3)cc2)CC1	3.7	.	57.3*	-0.7	-12.1	-0.8	-6.0
CCOc1ccc2nc(NC(=O)CC3Oc4ccccc4NC3=O)sc2c1 (stereo unspecified)	-6.5	-12.0	28.7*	-1.3	-12.6	4.0	2.7
COc1ccccc1NC(=O)c1cc(S(=O)(=O)N2CCc3ccccc32)ccc1F	-6.5	-3.6	30.2*	-3.0	-12.9	0.8	5.1
Cc1ccc(C)c2c1[nH]c1ccc([N+](=O)[O-])cc12	.	17.5	20.5*	-8.5	-9.6	.	0.2
O=C(CSc1nnc(NC(=O)c2ccco2)s1)Nc1ccc(F)cc1	4.3	4.8	18.9*	0.3	-13.3	-1.1	-5.0
C[C@H](CO)N1C[C@H](C)[C@H](CN(C)Cc2ccccn2)Oc2cc(C#CC3CC3)ccc2S1(=O)=O	-5.2	-1.7	.	.	.	4.4	.

Source: PubChem BioAssay
